Source: PubChem BioAssay (NCI)
Values joined by “and” are separate entries in the source; they are usually repeats but may differ in a detail not shown here. Equal values may be shown once. The panel holds about 79,000 compounds, 15% with a hit somewhere; the sample as a whole holds those more often. Active and inactive are the calls of the source. No stated cut-off is given here; in the data, active means growth inhibition above about 70%; inactive means the rest.

What was measured:
[1] = NCI Yeast Anticancer Drug Screen. Data for the rad50 strain (AID 155);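 further: 0% = growth of vehicle-only cultures of the same strain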; conditions: S. cerevisiae rad50 strain growth inhibition, active compounds read high; at 50.0 µM unless noted
Outline: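 Growth of the mutant yeast was measured after compound exposure and referenced to vehicle-treated cultures.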

[2] = NCI Yeast Anticancer Drug Screen. Data for the mec2-1 strain (AID 157); conditions: S. cerevisiae mec2-1 strain, active compounds read high; at 50.0 µM unless noted
Outline: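 Using mec2-1 yeast: add compound, measure growth, express inhibition versus vehicle-treated cultures.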

[3] = NCI Yeast Anticancer Drug Screen. Data for the sgs1 mgt1 strain (AID 161);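 further: 0% = growth of cultures given vehicle only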; conditions: S. cerevisiae sgs1 mgt1 strain, active compounds read high; at 50.0 µM unless noted
Outline: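 Compounds are added to genetically altered yeast, and growth is compared with cultures given vehicle alone to give percent inhibition.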

[4] = NCI Yeast Anticancer Drug Screen. Data for the cln2 rad14 strain (AID 165);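 further: 0% = growth equal to vehicle treated cultures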; conditions: S. cerevisiae cln2 rad14 strain, active compounds read high; at 50.0 µM unless noted
Outline: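 Yeast strain cln2 rad14, bearing defects in cell cycle control and DNA repair, serves as the test system; values reflect growth inhibition compared with vehicle.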

[5] = NCI Yeast Anticancer Drug Screen. Data for the bub3 strain (AID 167); conditions: S. cerevisiae bub3 mutant strain, active compounds read high; at 50.0 µM unless noted
Outline: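 Whole-cell yeast assay. The mutant strain was incubated with compounds, and growth inhibition was determined by comparison with vehicle-treated cells.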

[6] = NCI Yeast Anticancer Drug Screen. Data for the mlh1 rad18 strain (AID 175); conditions: S. cerevisiae mlh1 rad18 strain growth inhibition, active compounds read high; at 50.0 µM unless noted
Outline: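 Steps: expose repair-defective yeast to compound; measure growth; express inhibition against vehicle-treated controls.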

Measured: growth inhibition

O=CC(=O)O
inactive: [1] 28.1% | [2] -19.6% | [3] 15.7% | [4] 13.7% | [5] 26.6% | [6] 25.7%

CC1CC[N+](C)(CC(=O)c2ccc(-c3ccc(C(=O)C[N+]4(C)CCC(C)CC4)cc3)cc2)CC1 (stereo not given)
inactive: [1] -8.2% | [2] 1.4% | [3] -12.7% | [4] 22.9% | [5] -3.15% | [6] -10.2%

Cc1ccc(C(=O)CC(Sc2ccccc2N)c2c(Cl)cccc2Cl)c(C)c1 (stereo not given)
inactive: [1] -7.4% | [2] -26.4% | [3] 3.8% | [4] -4.5% | [5] -11.1% | [6] -16.5%

CC1=C(C(=O)Nc2ccccc2)C(c2ccc3c(c2)OCO3)C(C(=O)Nc2ccccc2)=C(C)N1
inactive: [1] 38.3% | [2] 33.5% | [3] 10.5% | [4] 17.1% | [5] 38.5% | [6] 27.1%

O=C(NC1c2ccccc2Oc2ccccc21)OCCI
inactive: [1] 36.1% | [2] 6.05% | [3] 37.6% | [4] 13.3% | [5] -14% | [6] 19.8%

CC(O)CNC1=CC(=O)C(=O)c2ccccc21 (stereo not given)
inactive: [1] -13.3% | [2] -26.1% | [3] 4.8% | [4] 4.3% | [5] 20.4% | [6] -20.6%

CN(C)CCNC(=O)Cn1ccc(=O)c2ccc([N+](=O)[O-])cc21
inactive: [1] 11.9% | [2] 6.55% | [3] 20.6% | [4] 20.8% | [5] -5.85% | [6] -39.5%

CCC(C)(C)NC(N)=O
inactive: [1] 13.1% | [2] 22.6% | [3] 8.55% | [4] -34.2% | [5] 8.55% | [6] 23.7%

COCS(=O)(=O)c1ccccc1
inactive: [1] 2.55% | [2] -6.1% | [3] 11.8% | [4] 14.3% | [5] 6.55% | [6] 0.15%

NNC(=O)c1nc2ccccc2s1
inactive: [1] 18.1% | [2] 4.75% | [3] -8.3% | [4] 5.95% | [5] 8.95% | [6] 20.6%

COc1cc(/C=N/NC(=O)c2ccccc2OC)ccc1O
inactive: [1] 41.4% | [2] 17.4% | [3] 22.9% | [4] 20.8% | [5] 27.9% | [6] 17.2%

Cc1cc(O)cc(C)c1O
inactive: [1] 7.05% | [2] 5.45% | [3] 2.8% | [4] -23.4% | [5] -0.3% | [6] -7.75%

COc1ccc(/C(CC2OC(=O)c3ccccc32)=N\NC(=O)C[N+](C)(C)C)cc1 (stereo not given)
inactive: [1] 6.1% | [2] -10.8% | [3] 0.4% | [4] 7.55% | [5] 12.1% | [6] 8.5%

CCOc1cccc(C=N)c1O
inactive: [1] 35.8% | [2] -0.55% | [3] 51.9% | [4] 36.4% | [5] -1.75% | [6] 46.5%

CC(C)=CC(=O)CNC(N)=S
inactive: [1] 36.1% | [2] 17.9% | [3] 16.4% | [4] 10.7% | [5] 0.25% | [6] 23.9%

COc1cc(OC)c2c(c1)OC(c1cccnc1)C(c1ccccc1)C2=O (stereo not given)
inactive: [1] -5.2% | [2] -57.9% | [3] -5% | [4] -27.7% | [5] 12.5% | [6] 3.9%

CC(Sc1nc(N)nc2nc[nH]c12)C(=O)O (stereo not given)
inactive: [1] -15.2% | [2] -3.55% | [3] -11.3% | [4] -23.6% | [5] 4.15% | [6] 11%

O=C(O)[C@H](Cc1ccccc1)N1C(=O)N[C@@H](Cc2ccccc2)C1=O
inactive: [1] -21.6% | [2] -1.7% | [3] 4.75% | [4] 2.35% | [5] 3.6% | [6] -2.7%

O=c1[nH][nH]c2ccccc12
inactive: [1] 23.1% | [2] -11.3% | [3] 13.1% | [4] 13.9% | [5] 8.9% | [6] 12.2%

S=c1[nH]c2ccccc2c(=S)n1CN1CCCCC1
inactive: [1] -26.6% | [2] -27.4% | [3] -15.3% | [4] -13.1% | [5] 4.6% | [6] -11.9%

Cc1[nH]c(=S)[nH]c1C
inactive: [1] 4.1% | [2] 9.5% | [3] 12.2% | [4] 10% | [5] 15.7% | [6] 12.6%

Cc1ccc(O)cc1N(C)C
inactive: [1] -18.4% | [2] -3.95% | [3] -12.7% | [4] -35% | [5] -6.25% | [6] -3.65%

Nc1cc(S(=O)(=O)O)cc2cc(S(=O)(=O)O)cc(S(=O)(=O)O)c12
inactive: [1] -31.6% | [2] -51% | [3] -29.6% | [4] -144% | [5] -17.5% | [6] 23.4%

C=C1C(=O)OCC1C(=O)OCC (stereo not given)
inactive: [1] 9.35% | [2] 7.7% | [3] -0.35% | [4] 3.35% | [5] -24.8% | [6] 14.2%

CCCCN1C(=O)NC(Cc2ccccc2)C1=O (stereo not given)
inactive: [1] -13.2% | [2] -1.35% | [3] -13.2% | [4] 4.95% | [5] -1.9% | [6] -12.5%

O=CN1CCCCC1
inactive: [1] -43.1% and -15.2% | [2] -26% and -2.6% | [3] -3.05% and -5.15% | [4] 3.15% and -27.7% | [5] -18.9% and 0.45% | [6] -8.8% and 0.65%

CN1OC(=O)OC(C)(c2ccccc2)C1=O (stereo not given)
inactive: [1] 2.9% | [2] -12.3% | [3] -2.3% | [4] 0.25% | [5] 0.6% | [6] -0.05%

COc1ccc(OC)c(N)c1
inactive: [1] -4.3% | [2] -8.4% | [3] -7.55% | [4] 16.4% | [5] 3.6% | [6] -22.9%

Cc1cn(C2CC(ON)C(CO)O2)c(=O)[nH]c1=O (stereo not given)
inactive: [1] -8.1% | [2] -1.15% | [3] 23.2% | [4] 13.9% | [5] 6.25% | [6] -48%

O=C1CN(Cc2cccc(Cl)c2)CC(=O)N2Cc3ccccc3CN12
inactive: [1] 34.4% | [2] -1% | [3] 14.2% | [4] -10.8% | [5] 8.9% | [6] -11.5%

C=C(Br)CNC(=O)CCC(=O)NCC(=C)Br
inactive: [1] -27.5% | [2] -11.8% | [3] -3.35% | [4] -5.9% | [5] -21.4% | [6] -57.7%

CCOCCC(=O)OCCCl
inactive: [1] 29.2% | [2] 9.4% | [3] 13.3% | [4] 10.1% | [5] 15.7% | [6] 22.9%

O=C1Oc2ccccc2C(=O)/C1=C/N1C(=O)N/C(=C\c2cccc(O)c2)C1=O
inactive: [1] 21.9% | [2] 19.9% | [3] 37.6% | [4] 45.5% | [5] 15.7% | [6] -7.5%

CC12CC[C@H](O)C(C)(C)[C@H]1CC[C@](C)(O)C2COc1ccc2ccc(=O)oc2c1 (stereo not given in full)
active: [1] 86.3% | [2] 75.2% | [3] 85.6% | [5] 76.3% | [6] 77.1%
inactive: [4] 37.1%

OC(CN1CCCC1)c1ccccc1 (stereo not given)
inactive: [1] -1.8% | [2] -11.2% | [3] 15.9% | [4] 28.6% | [5] -0.25% | [6] -30.6%

C#CC1(O)C2CCc3cc(OC)ccc3C2CCC1(C)C(=O)OC (stereo not given)
inactive: [1] 10.8% | [2] -0.2% | [3] 4.05% | [4] 6.85% | [5] -11.9% | [6] -11.6%

CC1=NN(C(=O)c2ccccc2O)C(=O)/C1=C/c1ccccc1O
inactive: [1] -29.1% | [2] -11.8% | [3] -14.8% | [4] -9.7% | [5] -39.5% | [6] -24.6%

CN(C)c1ccc(C(=O)Cc2ccc3ccccc3n2)cc1
active: [1] 98.7% | [2] 99.2% | [3] 99.1% | [4] 98.2% | [5] 98.9% | [6] 98.9%

Cc1[nH]c(=O)nc2nc3ccc(Cl)cc3c(N(CCO)CCO)c12
inactive: [1] -24.3% | [2] -20.8% | [3] -12.8% | [4] 19.2% | [5] 19.9% | [6] -8.7%

NCC1COC(c2ccccc2)(c2ccccc2)O1 (stereo not given)
inactive: [1] -2.25% | [2] -12.4% | [3] -12.9% | [4] -32.5% | [5] 17.8% | [6] -7.65%
